Assay results reported in PubChem BioAssay AID1159580 (chemical genetic matrix, 2015).
“And” between values parts separate entries of the source, which are not always exact repeats. Equal entries are not always repeated. The campaign covered roughly 5,500 compounds. About 2,000 (36%) were called active. About 18% were inconclusive and are not listed. No stated cut-off is given here; in the data, active means normalized growth mostly below about 0.91 (no sharp cut-off); inconclusive means no clear call, values can overlap the other calls; inactive means mostly above about 0.92. The list shows a part of the results.

Test: chemical genetic growth profiling, strain panel (AID 1159580);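 further: tested at 20 µM; growth read once vehicle control cultures reached saturation at 30 °C; 1 = growth at the plate median or of vehicle wells; lower values mean less growth of the strain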
Details: S. cerevisiae deletion strains, growth OD

Measured: normalized growth

O=c1[nH]c2ccccc2n1C1CCN(CCCC(c2ccc(F)cc2)c2ccc(F)cc2)CC1
active: locus YAL021C, strain ccr4, hits give low values 0.839 | locus YBR009C, strain hhf1, hits give low values 0.875 | locus YDR069C, strain doa4, hits give low values 0.854 | locus YDR137W, strain rgp1, hits give low values 1.26 [resistant] | locus YDR388W, hits give low values 0.838 | locus YDR392W, strain spt3, hits give low values 0.646 | locus YER155C, strain BEM2 (second series), hits give low values 0.707 | locus YFR010W, strain ubp6, hits give low values 0.878 | locus YIL073C, strain SPO22, hits give low values 1.72 [resistant]
inactive: locus YAL013W, strain DEP1, hits give low values 1.01 and 0.995 | locus YAL026C, strain drs2, hits give low values 0.948 | locus YAL030W, strain snc1, hits give low values 0.963 | locus YAL040C, strain CLN3, hits give low values 1.03 | locus YBL061C, strain skt5, hits give low values 0.967 | locus YBR021W, strain FUR4, hits give low values 0.969 | locus YBR023C, strain chs3, hits give low values 0.918 | locus YBR171W, strain sec66, hits give low values 1.03 | locus YBR229C, strain ROT2, hits give low values 0.948 | locus YBR231C, strain swc5, hits give low values 0.92 | locus YBR279W, strain paf1, hits give low values 0.953 | locus YCL011C, strain gbp2, hits give low values 0.93 | locus YCL016C, strain dcc1, hits give low values 0.95 | locus YCL029C, strain bik1, hits give low values 0.986 | locus YCL061C, strain MRC1 (second series), hits give low values 1.01 | locus YCL061C, strain MRC1, hits give low values 0.95 | locus YCL069W, strain vba3, hits give low values 1 | locus YCR088W, strain abp1, hits give low values 1 | locus YDL005C, strain med2, hits give low values 1.01 | locus YDL035C, strain GPR1, hits give low values 0.968 | locus YDL040C, strain nat1, hits give low values 1.01 | locus YDL074C, strain BRE1, hits give low values 0.904 | locus YDL101C, strain DUN1, hits give low values 0.978 | locus YDL134C, strain PPH21, hits give low values 0.972 | locus YDL185W, strain tfp1, hits give low values 0.997 | locus YDL192W, strain arf1, hits give low values 1 | locus YDR001C, strain nth1, hits give low values 1.02 | locus YDR101C, strain arx1, hits give low values 1 | locus YDR150W, strain NUM1, hits give low values 0.973 | locus YDR159W, strain sac3, hits give low values 0.92 | locus YDR162C, strain NBP2, hits give low values 0.975 | locus YDR195W, strain ref2 1.05 | locus YDR297W, strain sur2, hits give low values 0.959 | locus YDR318W, strain mcm21, hits give low values 0.975 | locus YDR334W, strain swr1, hits give low values 1.01 | locus YDR335W, strain msn5, hits give low values 0.959 | locus YDR363W, strain ESC2, hits give low values 0.989 | locus YDR502C, strain sam2, hits give low values 0.986 | locus YEL003W, strain gim4, hits give low values 0.944 | locus YEL037C, strain rad23, hits give low values 0.936 | locus YEL061C, strain CIN8 (second series), hits give low values 1.01 | locus YEL061C, strain CIN8, hits give low values 0.989 | locus YER015W, strain faa2, hits give low values 0.953 | locus YER016W, strain bim1, hits give low values 0.961 | locus YER110C, hits give low values 0.993 | locus YER111C, strain swi4, hits give low values 1.02 | locus YER155C, strain BEM2, hits give low values 1.02 | locus YER167W, strain BCK2, hits give low values 0.99 | locus YGL078C, strain dbp3, hits give low values 0.994 | locus YGL086W, strain mad1, hits give low values 0.986 | locus YGL167C, strain pmr1, hits give low values 1.01 | locus YGL173C, strain kem1, hits give low values 0.936 | locus YGL227W, strain vid30, hits give low values 1.03 | locus YGL240W, strain doc1, hits give low values 0.916 | locus YGL248W, strain PDE1, hits give low values 0.979 | locus YGL253W, strain hxk2, hits give low values 0.938 | locus YGR078C, strain PAC10, hits give low values 0.967 | locus YGR135W, strain pre9, hits give low values 0.926 | locus YGR229C, strain SMI1, hits give low values 0.949 | locus YGR252W, strain gcn5, hits give low values 0.782 | locus YHR013C, strain ard1, hits give low values 1.02 | locus YHR027C, strain rpn1, hits give low values 0.927 | locus YHR030C, strain SLT2, hits give low values 0.995 and 0.973 | locus YHR079C, strain IRE1 (second series), hits give low values 0.994 | locus YHR079C, strain IRE1, hits give low values 0.942 | locus YHR094C, strain hxt1, hits give low values 0.995 | locus YHR129C, strain ARP1, hits give low values 0.987 | locus YHR142W, strain chs7, hits give low values 0.915 | locus YHR200W, strain rpn10, hits give low values 0.988 | locus YIL066C, strain RNR3, hits give low values 0.968 | locus YIL125W, strain kgd1, hits give low values 0.995 | locus YIR030C, strain dcg1, hits give low values 1 | locus YJL092W, strain hpr5, hits give low values 0.936 | locus YJL095W, strain BCK1 (second series), hits give low values 0.973 | locus YJL095W, strain BCK1, hits give low values 1.01 and 0.96 | locus YJL115W, strain asf1, hits give low values 1.02 | locus YJL129C, strain trk1, hits give low values 0.885 | locus YJL134W, strain LCB3, hits give low values 0.993 | locus YJL154C, strain vps35, hits give low values 1.01 | locus YJL164C, strain tpk1, hits give low values 0.937 | locus YJL166W, strain qcr8, hits give low values 0.947 | locus YJL168C, strain set2, hits give low values 0.997 | locus YJL187C, strain SWE1 (second series), hits give low values 0.97 | locus YJR043C, strain POL32, hits give low values 0.996 | locus YJR066W, strain TOR1, hits give low values 0.93
